Screening results (PubChem)
A selection: hits, their analogues and other compounds. The true share with any hit is near 7.9%.
LASV entry inh – blocks Lassa virus binding to or entry into cells; Lassa virus pseudotype entry inhibition, cell reporter; Potency, µM (series often up to 37.9 µM), for the others: top-dose activity change, negative = inhibition, most hits filed as inhibitors; hit rate 1.2% among 300,000; calls by dose curve; tested in HEK293 cells; note: potency is the fitted concentration of half-maximal effect; nearly all actives have a fitted effect of over 50% in size
FMDV antiviral – antivirals against foot and mouth disease virus. FMDV antiviral cell-based qHTS. Potency, µM (doses to about 57.9 µM), for the others: at the highest dose activity change, negative = inhibition, actives largely listed as inhibitors. hit rate 1.2% among 410,000; calls by dose curve; tested in HEK293T cells; note: read-out not given here; potency is the fitted concentration of half-maximal effect; nearly all actives have a fitted effect of over 45% in size
HCV inhibitor – HCV inhibition | Huh7.5.1 HCVcc-Cre infection, luciferase reporter, 44 h | Potency, µM (titrated, usually from 41.8 µM), for the others: top-dose activity change, negative = inhibition, actives largely listed as inhibitors | hit rate 3.4% among 340,000 | AID 651820; active = well fitted inhibition curve with a large enough effect; inconclusive = small, poorly fitted or top-dose-only effect, or another doubt; inactive = no such curve, though single readings can be large or run the other way; note: potency is the fitted concentration of half-maximal effect
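After 44 h co-culture of compound, cells and HCVcc-Cre (~0.5 moi), substrate is added for 15 min at room temperature and luciferase measured over 15 sec. Cells were seeded at 1,000/well and pre-cultured 4 h.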
Marburg entry inh – inhibitors of Marburg virus binding or cell entry; Marburg virus pseudotyped entry inhibition, cell reporter; Potency, µM (titrated, usually from 37.8 µM), inactives show at the top dose activity change, negative = inhibition, hits mostly inhibitors; hit rate 1.8% among 300,000; calls by dose curve; tested in HEK293 cells; note: potency is the fitted concentration of half-maximal effect
HCMV antiviral – inhibitors of human cytomegalovirus | AID 1259415 | hit rate 4.5% among 410,000 | HFF cells, HCMV-luciferase reporter, 72 h; active compounds read low | activity change, negative = inhibition, % at 57.5 µM; in the data active = activity change below about -60%; inconclusive = no clear call, values can overlap the other calls; inactive = above about -39%
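Screen run at 2 compound doses on HFFs infected with reporter HCMV, MOI 1 PFU/cell. Luciferase activity from cell lysates at 72 h post infection gave inhibition relative to buffer-only and Salinomycin wells.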
The depositor's hits bear a star; ? = inconclusive; . = no result shown; + = active, no number; [ ] = remark or other dose. % is set by controls: 0 for no effect and ±100 for the full control effect.

SMILES | LASV entry inh | FMDV antiviral | HCV inhibitor | Marburg entry inh | HCMV antiviral
CCN(C(C)=O)c1cnc(C=NNC(N)=S)c2ccccc12 | 8.9µM* | 2% | 6.3µM* | ? | -97*
O=C(COC(=O)c1ccccc1SCC(=O)NC1CCS(=O)(=O)C1)NC1CCS(=O)(=O)C1 (stereo not drawn) | -1% | 1% | 11% | ? | -9
CCOc1ccccc1OCCCC(=O)Nc1sccc1C(N)=O | 1% | -5% | ? | ? | -61*
NNC(=O)c1[nH]c2ccc(Cl)cc2c1-c1ccccc1 | ? | -5% | -12% | ? | -97*
Cc1ccc(Cn2c(C3CCCN3c3nc(-c4cc(Cl)c(N)c(Cl)c4)cs3)nc3cc(C(=O)NCCCO)ccc32)cc1 (stereo not drawn) | . | 0% | 1.4µM* | . | -2
COC(=O)C1C=CC(OC2OC(COC(C)=O)C(OC(C)=O)C(OC(C)=O)C2OC(C)=O)n2c(=O)n(-c3ccccc3)c(=O)n21 (stereo not drawn) | ? | 25µM* | 10µM* | ? | -98*
COc1ccc(NC(=O)c2nc3nc(C)cc(C(F)F)n3n2)c(C)c1 | -4%[46.1 µM] | 6% | . | ? | 5
COc1ccc(-c2cc(C(C)=O)c(C)n2CCC(=O)Nc2ccc(C)c(Cl)c2)cc1 | -27%[46.1 µM] | -20% | . | . | +
CC1CCN(CCCNC(=O)c2cc(Sc3ccc(F)cc3)nc3ccccc23)CC1 | -23%[46.1 µM] | -17% | . | . | -65*
Cc1cccc(CN2CCC(Oc3ccc(C(=O)N4CCCC4)cc3)CC2)n1 | 0% | -18% | 31% | 19% | -31
CCCCn1c(O)c(/C=N/N2CCCCC2c2cccnc2)c(=O)[nH]c1=S (stereo not drawn) | 10%[46.1 µM] | -16% | -4% | ? | -7
COC(=O)c1c(NC(=O)c2ccco2)sc2c1CCN(C(C)C)C2 | . | ? | -23% | . | 6
Cc1ncc(CO)c(/C=N/NC(=O)c2cc3c(s2)CCCC3)c1O | ? | -6% | 7.9µM* | ? | -66*
Cc1ccc(NC(=O)c2c(C)oc3ccc(O)c(CN4CCCCCC4)c23)cc1 | ? | ? | . | ? | -85*
Cc1ccc2nc(C3CCCN(C(=S)Nc4cccc(C)c4C)C3)[nH]c2c1 (stereo not drawn) | ? | . | 1.8µM* | ? | ?
Cc1cccc(CNC(=O)c2ccc3c(c2)N(C)C(=O)C2CCCCN32)c1 (stereo not drawn) | ? | 9% | . | . | -6
Cc1ccc(Cl)cc1NC(=O)Cn1nc2c(cc1=O)CC(C)CC2 (stereo not drawn) | -5%[46.1 µM] | -15% | . | . | -32
Cc1ccc(C(=O)Nc2c(-c3ccc(Cl)cc3)[nH][nH]c2=O)cc1 | . | 0% | . | . | -3
O=c1c2ccccc2[nH]c(=S)n1CCCN1CCN(c2ccccc2F)CC1 | . | -13% | ? | . | -63*
O=C(Nc1cccc(Br)c1)c1ccc(CN2CCc3ccccc3C2)cc1 | . | ? | 2.2µM* | . | -28
CN(C)c1cc(NC(=O)CN2CCCC2)c2ccccc2n1 | 6%[46.1 µM] | -10% | ? | 10µM* | -5
Cc1ccc(Nc2nc(N)c([N+](=O)[O-])c(N3CCOCC3)n2)cc1C | 9% | -25% | ? | ? | 75
COc1ccc(OC)c(C2=Nn3c(nnc3-c3ccco3)SC2)c1 | 9% | -19% | ? | 4% | 51
Cc1ccc(C)n1-n1cnc2sc(-c3ccccc3)cc2c1=O | -28% | ? | 22µM* | -2% | -34
O=C(CNc1cccc(C(F)(F)F)c1)N/N=C/c1cccc(Br)c1 | ? | -1% | ? | ? | -73*
SMILES | LASV entry inh | FMDV antiviral | HCV inhibitor | Marburg entry inh | HCMV antiviral
COC(=O)C1=CN(CC2CCCO2)C=C(C(=O)OC)C1c1ccsc1 (stereo not drawn) | -2% | -20% | 8% | 11% | 47
COC(=O)C1=C(C)N(Cc2ccc(C(F)(F)F)cc2)C(=NCc2ccccc2)NC1c1cccc(Cl)c1 (stereo not drawn) | . | . | . | . | -100*
CCS(=O)(=O)c1nc(S(=O)(=O)c2ccc(Cl)cc2)c(N2CCN(CCO)CC2)s1 | . | -5% | -4% | . | -66*
O=C(Cc1nc(=O)c2ccccc2s1)Nc1ccccc1 | ? | 64% | -2% | ? | -106*
Cc1ccc(Cl)cc1NC(=O)CSc1nc2ccccc2c2nc(-c3ccccc3)nn12 | ? | 8% | . | . | 1
O=C(c1nnsc1S(=O)(=O)c1ccc(Cl)cc1)N1CCOCC1 | ? | 16µM* | ? | ? | 52
Clc1ccc(CNC2CCCC2)c(Cl)c1 | -14% | . | 2% | -13% | ?
Cc1ncc(Cc2ccccc2)c(C2CCN(S(=O)(=O)C[C@]34CC[C@H](CC3=O)C4(C)C)CC2)n1 | . | 46% | . | . | .
CC(C)C1N(C(=O)N2CCOCC2)CCN1S(=O)(=O)c1ccccc1 (stereo not drawn) | . | -9% | 2% | 4%[46.1 µM] | -5
O=c1c([N+](=O)[O-])c(N2CCOCC2)c2ccccc2n1Cc1ccccc1 | ? | ? | ? | -2%[46.1 µM] | -67*
O=C(Nc1ccc(N2CCOCC2)cc1)c1ccc(Cl)c(S(=O)(=O)N2CCCCC2)c1 | . | ? | 2.5µM* | . | -63*
CCOC(=O)c1[nH]c(C=O)c(C(=O)OCC)c1C | ? | 16% | ? | ? | -96*
CC(C)(C)NCC(O)CON=C1c2ccccc2-c2ccccc21 (stereo not drawn) | . | ? | 25µM* | 10µM* | -5
Cc1ccc(C)c(NC(=O)CSc2c3c(nc4ccc(Cl)cc24)CCCC3)c1 | -1%[46.1 µM] | -16% | . | -3%[46.1 µM] | -74*
Cc1ccc(NC(=O)c2c(C)oc3ccc(O)c(CN4CCOCC4)c23)cc1 | 7%[46.1 µM] | -10% | . | -9%[46.1 µM] | 17
Cc1ccc(NC(=O)CN(C)C(=O)COc2cccc3cccnc23)cc1 | -3% | -28% | 1% | ? | 1
Cc1cc(N2CCN(c3ccccc3)CC2)nc(-c2ccccc2)n1 | ? | -8% | ? | -7% | -23
Cc1cccc(N=C2NC(=O)/C(=C/c3cccnc3)S2)c1C | . | -22% | 15% | . | ?
O=C(O)c1cccc(-n2cc(-c3cccc(C(F)(F)F)c3)cn2)c1 | . | 8% | 6% | . | 101
Cc1sc2ncnc(N3CCC(C(=O)NNC(=O)COc4ccccc4F)CC3)c2c1C | -6% | 25µM* | ? | -21% | -10
O=C(NCCc1csc(-c2ccccc2)n1)c1c(F)cccc1Cl | ? | 13% | ? | 6%[46.1 µM] | -70*
CC(=O)Nc1nc(C)c(-c2csc(Nc3cccc(C(C)=O)c3)n2)s1 | . | -9% | 10µM* | . | -32
CC(C)(C)OC(=O)NCCCCCc1nnc(SCc2ccc(F)cc2)o1 | -8% | ? | ? | ? | -67*
CN(Cc1ccco1)C(=O)c1cccc(S(=O)(=O)N2CCN(Cc3ccccc3)CC2)c1 | . | -23% | . | . | -12
CCCCNC(=O)Nc1ncn[nH]1 | . | 19% | 22% | . | 0
CC(C)(C)C(=O)NCCc1nc2ccccc2n1CCCCOc1ccc(Cl)cc1 | ? | -16% | . | ? | -33
